# According to PubChem BioAssay:
# Activity calls are given as the source filed them.
# How the values were obtained:
# [1] = optical density shifts of acrAB sulA E. coli – strain DRC41, OD650, 48 h, E. coli filamentation inducer project, primary screen (AID 1152); details: higher = more signal, called active from +8 up or from −8 down;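 also: E. coli MC1000 strain DRC41 lacking acrAB efflux pump and sulA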
# [2] = probe aLefty1 binding on compound microarray – biochemical, small-molecule microarray, 635/667 nm fluorescence, primary screen (AID 1153); details: higher = more signal;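 also: score merges spot fluorescence with signal-to-noise ratio from the scanned slide images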
# [3] = plasmodial surface anion channel blockers, osmotic lysis – cell-based, P. falciparum Indochina, OD700, 1 h, primary screen (AID 1154); details: P. falciparum Indochina infected RBC osmotic lysis, higher = more signal, called active from +8 up or from −8 down
# [4] = plasmodial surface anion channel blockers, osmotic lysis – cell-based, P. falciparum Indochina, OD700, 2 h, primary screen (AID 1155);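 also: lysis reports solute entry through the parasite surface anion channel PSAC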; details: P. falciparum Indochina infected erythrocytes, higher = more signal, called active from +8 up or from −8 down
# [5] = changes in parasitized red cell lysis, either direction – P. falciparum Indochina, OD700, 3 h, PSAC antagonist project, primary screen (AID 1156); details: P. falciparum-infected erythrocytes, osmotic lysis, higher = more signal, called active from +8 up or from −8 down
# [6] = plasmodial surface anion channel blockers, osmotic lysis – cell-based, P. falciparum Indochina, OD700, 18 h, primary screen (AID 1157); details: P. falciparum Indochina infected erythrocytes, osmotic lysis OD700, 18 h; higher = more signal, called active from +8 up or from −8 down
# [7] = S6 kinase pathway phospho-S6 level changes – cell-based, A549, cytoblot, luminescence, serum-stimulated, primary screen (AID 1158); details: 5 h, higher = more signal;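 also: serum-stimulated A549 lung adenocarcinoma cells; signal is phosphorylated S6 detected by cytoblot immunostaining with HRP secondary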
# [8] = target: NADPH oxidase 2 (Homo sapiens) (UniProt P04839); experiment: compounds shifting NOX2 Amplex Red fluorescence – cell-based, HEK293-NOX2, PMA-stimulated, NOX inhibitor project, primary screen (AID 1159); details: 45 min, higher = more signal, called active from +8 up or from −8 down; also: test concentration not given here
# [9] = target: NADPH oxidase 4 (Homo sapiens) (UniProt Q9NPH5); experiment: compounds shifting NOX4 Amplex Red fluorescence – cell-based, HEK293-NOX4, tetracycline-induced, NOX inhibitor project, primary screen (AID 1160); details: HEK293-NOX4, Amplex Red H2O2 fluorescence, 45 min; higher = more signal, called active from +8 up or from −8 down
# [10] = target: NADPH oxidase 5 (Homo sapiens) (UniProt Q96PH1); experiment: compounds shifting NOX5 Amplex Red fluorescence – cell-based, HEK293-NOX5, NOX inhibitor project, primary screen (AID 1161); details: HEK293-NOX5, ionomycin, 45 min, higher = more signal
# [11] = compound effects on lung adenocarcinoma cell viability – A549, calcein-AM fluorescence, 48 h, basal, profiling panel (AID 1162); details: higher = more signal; also: test concentration not given here
# [12] = compound effects on differentiated 3T3-L1 adipocyte viability – cell-based, 3T3-L1 adipocytes, calcein-AM fluorescence, 48 h, basal, profiling panel (AID 1163); details: 3T3-L1 adipocytes viability, higher = more signal; also: test concentration not given here
# [13] = compound effects on hepatocellular carcinoma cell viability – HepG2, calcein-AM fluorescence, 48 h, basal, profiling panel (AID 1164); details: higher = more signal; also: test concentration not given here
# [14] = compound effects on multiple myeloma cell viability – MM1S, calcein-AM fluorescence, 48 h, basal, profiling panel (AID 1165); details: higher = more signal;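 also: viability of MM1S multiple myeloma cells under basal unstimulated conditions; test concentration not given here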
# [15] = calcein-AM signal in unstimulated myeloma cells – cell-based, calcein-AM fluorescence, 48 h, PK04 Diversity Set, profiling panel (AID 1166); details: RPMI8226 myeloma viability, higher = more signal;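 also: cells grown under basal conditions without added stimulus; test concentration not given here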
# [16] = JC-1 mitochondrial signal, unstimulated HepG2 cells – cell-based, JC-1 fluorescence, 24 h, 100 nL compound, profiling panel (AID 1167); details: HepG2 mitochondrial potential, higher = more signal; also: test concentration not given here
# [17] = JC-1 mitochondrial signal, unstimulated adipocytes – cell-based, JC-1 fluorescence, 3T3-L1 adipocytes, 24 h, 100 nL compound, profiling panel (AID 1168); details: JC-1 mitochondrial fluorescence, higher = more signal, called active from +8 up or from −8 down; also: test concentration not given here
# [18] = JC-1 mitochondrial signal, unstimulated myeloma cells – cell-based, JC-1 fluorescence, RPMI8226, 24 h, 100 nL compound, profiling panel (AID 1169); details: JC-1 mitochondrial potential fluorescence, higher = more signal; also: test concentration not given here
# [19] = JC-1 mitochondrial signal, unstimulated MM1S myeloma – cell-based, JC-1 fluorescence, 24 h, 100 nL compound, profiling panel (AID 1170); details: MM1S mitochondrial potential, higher = more signal; also: test concentration not given here
# [20] = resazurin metabolic signal in A549 cells – cell-based, resazurin fluorescence, 24 h, PK04 Diversity Set, profiling panel (AID 1171); details: A549 viability, higher = more signal, called active from +8 up or from −8 down; also: test concentration not given here
# NADPH oxidase 5 (Homo sapiens), sequence (Q96PH1 whole entry, looked up): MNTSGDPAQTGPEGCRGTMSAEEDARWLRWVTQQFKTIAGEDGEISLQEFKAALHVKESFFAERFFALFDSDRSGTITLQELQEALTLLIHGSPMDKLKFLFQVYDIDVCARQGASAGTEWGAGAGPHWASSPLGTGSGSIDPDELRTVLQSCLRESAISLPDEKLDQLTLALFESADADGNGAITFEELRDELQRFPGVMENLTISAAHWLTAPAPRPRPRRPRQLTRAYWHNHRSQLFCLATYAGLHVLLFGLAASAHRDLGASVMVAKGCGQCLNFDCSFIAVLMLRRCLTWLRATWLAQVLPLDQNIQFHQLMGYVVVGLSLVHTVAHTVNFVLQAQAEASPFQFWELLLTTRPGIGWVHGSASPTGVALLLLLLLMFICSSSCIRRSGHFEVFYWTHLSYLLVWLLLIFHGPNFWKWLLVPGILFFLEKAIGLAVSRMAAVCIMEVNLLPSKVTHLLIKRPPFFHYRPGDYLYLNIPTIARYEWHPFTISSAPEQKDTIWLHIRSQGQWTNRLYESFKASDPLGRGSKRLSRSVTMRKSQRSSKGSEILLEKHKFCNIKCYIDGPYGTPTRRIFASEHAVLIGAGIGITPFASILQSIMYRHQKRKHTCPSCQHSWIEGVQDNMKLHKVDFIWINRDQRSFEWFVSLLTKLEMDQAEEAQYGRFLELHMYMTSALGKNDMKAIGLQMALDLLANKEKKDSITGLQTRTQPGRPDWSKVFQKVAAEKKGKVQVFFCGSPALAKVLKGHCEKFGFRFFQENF
# NADPH oxidase 4 (Homo sapiens), sequence (Q9NPH5 whole entry, looked up): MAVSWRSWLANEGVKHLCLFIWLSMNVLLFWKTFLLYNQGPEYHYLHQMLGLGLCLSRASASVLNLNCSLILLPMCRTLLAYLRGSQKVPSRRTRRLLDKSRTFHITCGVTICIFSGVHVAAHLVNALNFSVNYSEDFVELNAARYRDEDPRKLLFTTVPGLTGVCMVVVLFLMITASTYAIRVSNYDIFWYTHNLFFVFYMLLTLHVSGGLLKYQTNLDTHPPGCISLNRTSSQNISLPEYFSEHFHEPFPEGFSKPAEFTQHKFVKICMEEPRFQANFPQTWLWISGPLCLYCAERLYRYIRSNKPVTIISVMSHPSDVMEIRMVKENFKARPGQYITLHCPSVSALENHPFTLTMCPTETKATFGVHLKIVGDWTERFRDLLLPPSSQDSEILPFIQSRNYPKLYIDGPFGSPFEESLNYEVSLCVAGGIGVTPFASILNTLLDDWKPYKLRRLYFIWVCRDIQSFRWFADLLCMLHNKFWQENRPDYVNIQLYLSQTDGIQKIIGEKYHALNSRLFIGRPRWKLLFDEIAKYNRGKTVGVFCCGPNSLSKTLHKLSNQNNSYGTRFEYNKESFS
# NADPH oxidase 2 (Homo sapiens), sequence (P04839 whole entry, looked up): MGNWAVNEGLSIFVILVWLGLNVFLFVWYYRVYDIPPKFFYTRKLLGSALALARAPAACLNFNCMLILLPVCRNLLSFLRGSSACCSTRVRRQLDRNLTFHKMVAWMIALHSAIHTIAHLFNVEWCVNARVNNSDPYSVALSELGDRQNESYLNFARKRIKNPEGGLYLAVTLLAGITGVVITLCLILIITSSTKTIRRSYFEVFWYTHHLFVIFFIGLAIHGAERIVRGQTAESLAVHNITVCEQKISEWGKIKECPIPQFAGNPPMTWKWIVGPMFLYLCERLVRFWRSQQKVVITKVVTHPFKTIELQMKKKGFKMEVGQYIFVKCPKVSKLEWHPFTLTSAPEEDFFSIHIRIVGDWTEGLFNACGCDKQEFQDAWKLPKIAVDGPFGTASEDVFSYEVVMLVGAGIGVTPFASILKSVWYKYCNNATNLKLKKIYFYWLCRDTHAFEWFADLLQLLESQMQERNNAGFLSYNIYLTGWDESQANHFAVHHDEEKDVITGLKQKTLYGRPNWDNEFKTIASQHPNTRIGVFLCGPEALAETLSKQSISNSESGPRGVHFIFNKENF
Compound,z-score [1],composite z-score [2],z-score [3],z-score [4],z-score [5],z-score [6],z-score [7],z-score [8],z-score [9],z-score [10],z-score [11],z-score [12],z-score [13],z-score [14],z-score [15],z-score [16],z-score [17],z-score [18],z-score [19],z-score [20]
C=C(COC)/C(=C/C[C@@H](OC(C)=O)c1cccc(OCCO)c1)c1cc(C(=O)OC)ccc1OC,1.37 (inactive),0.0319,15.7 (active),0.098 (inactive),0.363 (inactive),-1.44 (inactive),-0.316,1.51 (inactive),1.28 (inactive),-1.1,1.1,-0.412,0.409,-1.29,0.0922,3.3,1.2 (inactive),0.127,-0.466,1.49 (inactive)
C=CC[C@@]1(C(=O)N2CCOCC2)N=C(c2ccc(OCCCO)cc2)O[C@@H]1c1ccccc1,1.24 (inactive),-0.269,20.8 (active),4.03 (inactive),2.25 (inactive),1.11 (inactive),-0.115,-1.04 (inactive),0.471 (inactive),-1,0.429,1.9,-0.55,-0.0274,-0.624,0.13,1.09 (inactive),-0.357,0.216,1.85 (inactive)
C[C@H]1COC(=O)[C@@H]2CCCN2C(=O)[C@@H](C)COC(=O)[C@@H]2CCCN2C1=O,0.407 (inactive),-0.147,-0.0889 (inactive),0.0593 (inactive),0.425 (inactive),-0.187 (inactive),0.33,0.764 (inactive),0.382 (inactive),-0.406,0.507,0.442,-0.178,0.323,-0.0243,0.799,0.085 (inactive),-0.108,0.0551,1.5 (inactive)
C=CCNC(=O)[C@H]1[C@@H]2C(=O)O[C@@H](c3ccccc3)[C@@H](c3ccccc3)N2[C@@H](c2ccc(O)cc2)[C@]12C(=O)Nc1ccc(C#CCNC(N)=O)cc12,1.86 (inactive),0.599,1.7 (inactive),1.29 (inactive),0.682 (inactive),0.506 (inactive),0.583,1.19 (inactive),-0.188 (inactive),0.1,0.294,0.57,-0.348,-0.778,-0.144,-0.0995,-0.0287 (inactive),0.424,0.716,0.999 (inactive)
O=C1O[C@H](c2ccccc2)[C@H](c2ccccc2)N2[C@H]1[C@@H](C(=O)NC[C@H](O)c1ccccc1)[C@]1(C(=O)Nc3ccc(C#CC4=CCCCC4)cc31)[C@H]2c1ccc(OCCO)cc1,-0.266 (inactive),0.0248,3.76 (inactive),2.55 (inactive),0.0828 (inactive),2.26 (inactive),-0.099,1.13 (inactive),0.611 (inactive),1.32,0.0545,-0.405,-0.674,-1.24,-2.29,-2.36,1.27 (inactive),-1.34,-1.52,-0.527 (inactive)
CC(C)N1CC=CC23O[C@@H]4/C=C\CCCOC(=O)C4[C@H]2C(=O)N(CCCCCO)[C@@H]3C1=O (stereo not given in full),1.57 (inactive),-0.285,-0.455 (inactive),0.0907 (inactive),0.658 (inactive),-0.258 (inactive),0.946,0.845 (inactive),-0.00488 (inactive),1.7,0.196,1.24,0.791,1.64,0.0268,0.446,1.31 (inactive),-0.197,0.599,0.929 (inactive)
CC(C)(C)OC(=O)CC[C@]1(C(=O)NCCN2CCOCC2)N=C(c2ccc(OCCCO)cc2)O[C@H]1c1ccccc1CN=[N+]=[N-],1.66 (inactive),-0.0162,9.62 (active),0.121 (inactive),0.434 (inactive),-1.81 (inactive),1.04,1.06 (inactive),0.755 (inactive),0.699,0.327,1.13,0.0133,1.31,-0.722,-0.131,0.289 (inactive),-0.0354,0.671,0.619 (inactive)
O=C(N1CCCCC1)[C@@]1(CCS(=O)(=O)c2ccccc2)N=C(c2ccc(OCCCO)cc2)O[C@H]1c1ccccc1,0.646 (inactive),0.347,30.1 (active),24.2 (active),2.17 (inactive),4.24 (inactive),2.24,-4.27 (inactive),0.156 (inactive),-4.84,-1.35,1,-1.12,-2.25,-3.55,2,-0.751 (inactive),-0.72,-2.09,-0.908 (inactive)
CO[C@@H]1COC(=O)[C@H](C)NC(=O)CC=C[C@@H](C)[C@H](OC)COC(=O)[C@H](C)NC(=O)CC=C[C@H]1C,1.02 (inactive),-0.0984,0.174 (inactive),0.551 (inactive),0.0076 (inactive),0.108 (inactive),0.298,0.319 (inactive),0.114 (inactive),0.976,1.2,-0.0006,1.01,0.419,0.973,0.51,1.44 (inactive),-1.04,1.95,0.787 (inactive)
